Laboratory results as given in the supplement of paper PMC4166925.
± gives the standard deviation of the averaged measurements. Over roughly 33,000 sequences, “E-score (dimensionless, -0.5 to 0.5)” has its median near -0.046; the highest 2% begin near 0.36. This is one part of a sample in which the highest values are shown more often than they occur.

What follows are sequences tested on T1, SpTbr T-box DNA-binding domain (GST fusion) (assay: PBM E-score of 8-mer (E-score (dimensionless, -0.5 to 0.5)); Tbr is Tbrain of the sea star Patiria miniata (Pm) or the sea urchin Strongylocentrotus purpuratus (Sp); higher = stronger binding preference). Conditions: the construct has about 5 more residues each side.
T1 sequence: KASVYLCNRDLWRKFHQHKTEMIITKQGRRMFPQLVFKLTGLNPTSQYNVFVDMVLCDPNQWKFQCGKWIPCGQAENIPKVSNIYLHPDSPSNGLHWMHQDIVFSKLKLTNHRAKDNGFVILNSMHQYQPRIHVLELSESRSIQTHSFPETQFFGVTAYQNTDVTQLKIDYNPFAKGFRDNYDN
Method: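 Universal protein-binding microarray (Agilent AMADID 016060, 60-bp probes with a 35-bp variable region) incubated with 200 nM GST-fused Strongylocentrotus purpuratus Tbr T-box DNA-binding domain (residues 362-554) in PBS pH 7.5. Scored for every ungapped 8-mer (given with its reverse complement) as E-score (range -0.5 to 0.5; >0.45 counts as bound) and Z-score of median probe intensity. Two replicate arrays (datasets 1 and 2).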
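Also: protein at 200 nM in PBS on universal double-stranded arrays.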

Row | Sequence | PBM E-score of 8-mer
1 | AAAGTTCA | -0.0472 ± 0.047
2 | CGTTGTTA | 0.142 ± 0.034
3 | ACGCGCCG | 0.227 ± 0.11
4 | CGATTTTA | -0.151 ± 0.033
5 | AGTGTCGC | 0.412 ± 0.016
6 | ATATGTGA | 0.242 ± 0.055
7 | CATGTCGA | -0.0673 ± 0.11
8 | CAGCGCGA | 0.199 ± 0.0059
9 | ACGTGAGA | 0.3312 ± 0.0033
10 | AACTGTTA | 0.284 ± 0.03
11 | ACACCTTA | 0.46892 ± 0.00038
12 | GTGTGAGA | 0.4699 ± 0.0024
13 | CGAAGTAC | -0.169 ± 0.067
14 | CACGTGTA | 0.272 ± 0.0034
15 | CAGGTGAA | 0.199 ± 0.031
16 | ATGACACC | 0.4599 ± 0.0031
17 | AGGGAGCC | -0.14 ± 0.027
18 | AAAGTGGC | 0.205 ± 0.025
19 | GAATCTGC | -0.0922 ± 0.056
20 | AGCGCGAA | 0.405 ± 0.019
21 | GAACGCCC | 0.138 ± 0.0086
22 | CTTTCACA | 0.44384 ± 0.0002

Row | Sequence | PBM E-score of 8-mer
23 | ACACCCTG | 0.415 ± 0.024
24 | AGCAACAC | 0.376 ± 0.026
25 | ACGTGTCC | 0.0769 ± 0.048
26 | CAGCCGGA | 0.05 ± 0.018
27 | ACGTTCAG | -0.122 ± 0.029
28 | AGACCTGA | -0.094 ± 0.0078
29 | AGCAGGTA | -0.132 ± 0.031
30 | AACCTCAA | -0.158 ± 0.018
31 | GAGTGCAA | 0.0398 ± 0.012
32 | TCAACCCA | -0.174 ± 0.026
33 | ACCGTGTG | 0.203 ± 0.052
34 | AACGTTAT | 0.0135 ± 0.06
35 | CTCCAAGA | -0.0401 ± 0.032
36 | CGGGTGTC | 0.3608 ± 0.0021
37 | TACACATA | 0.168 ± 0.022
38 | ATGTGCGA | 0.47362 ± 0.00026
39 | AACCTCCG | 0.0095 ± 0.07
40 | CCAACTCC | -0.0214 ± 0.0039
41 | AAAGAGGG | -0.0825 ± 0.036
42 | CAACACCG | 0.312 ± 0.0065
43 | ATAACCAC | -0.138 ± 0.015
44 | AATACTGG | -0.329 ± 0.041

Row | Sequence | PBM E-score of 8-mer
45 | CTACCGAG | -0.07 ± 0.013
46 | ATGATGGA | -0.179 ± 0.029
47 | ACACGTCA | 0.319 ± 0.017
48 | AGGGTGCG | 0.402 ± 0.01
49 | AGTTAGCA | 0.284 ± 0.045
50 | TGTGCGAA | 0.458 ± 0.0092
51 | GCCTGTGA | 0.187 ± 0.0033
52 | AGTGAGAT | 0.287 ± 0.033
53 | AATAGGTA | -0.0758 ± 0.075
54 | GGGCGTGA | 0.44 ± 0.015
55 | GACCTTAC | -0.286 ± 0.0076
56 | ATGGGCCG | -0.31 ± 0.017
57 | CACACTGC | 0.175 ± 0.0027
58 | CAAGGTCC | -0.257 ± 0.041
59 | AACCTCTC | -0.0774 ± 0.028
60 | CGCATGGC | -0.0354 ± 0.028
61 | ATGCATCA | 0.0819 ± 0.023
62 | AGGCGCGG | 0.291 ± 0.017
63 | AGCACCGC | -0.0167 ± 0.064
64 | AATGGCTA | -0.134 ± 0.02
65 | GCCTAAGC | -0.159 ± 0.006
66 | CACAACCA | 0.133 ± 0.025

Row | Sequence | PBM E-score of 8-mer
67 | GCACCTTA | 0.404 ± 0.026
68 | CCTGACAC | 0.427 ± 0.01
69 | ATTTGCAC | 0.239 ± 0.043
70 | GGACTTGA | -0.12 ± 0.047
71 | GCGCGCCA | 0.133 ± 0.087
72 | TATGTGAA | 0.17 ± 0.07
73 | ATTTGGCG | 0.118 ± 0.03
74 | CTCACCTC | 0.444 ± 0.0047
75 | AACCTTAC | 0.0738 ± 0.012
76 | TCTGTGAA | 0.329 ± 0.017
77 | ACACATCT | 0.31 ± 0.029
78 | CGAACAGA | 0.0582 ± 0.028
79 | ACGTTCAA | -0.145 ± 0.032
80 | AGTCACGA | 0.152 ± 0.0034
81 | TCTCAAAA | -0.176 ± 0.025
82 | ACATAGGT | 0.221 ± 0.02
83 | CAGGCCTC | -0.159 ± 0.029
84 | CACACTCC | 0.402 ± 0.0059
85 | CACAACTC | 0.25 ± 0.0039
86 | ACTTGCGA | 0.388 ± 0.021
